Active and inactive are the calls of the source. Unless noted, no rule for the calls is given here.

Test [1] can be described thus: anti-His antibody binders, primary screen, artefact control for SMM control protein annotation, biochemical, small-molecule microarray, 635 nm fluorescence (AID 1128).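 Also: score merges feature fluorescence with signal-to-noise for each printed compound spot.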 Conditions: anti-His Alexa647 antibody binding, higher = more signal.
In test [2] the test system is Human papillomavirus type 1a E7 protein (residues 1-88). As to the kind of experiment: HPV1a E7 small-molecule binders, primary screen, biochemical, small-molecule microarray, residues 1-88, 635 nm (AID 1129). As to conditions: small-molecule microarray binding, fluorescence 635 nm; higher = more signal.
The target of test [3] is Focal adhesion kinase 1 (Homo sapiens) (UniProt Q05397). As to the kind of experiment: small-molecule microarray binders of FAK, primary screen, biochemical, 635/667 nm fluorescence, BSA, DTT (AID 1130).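 Also: composite of spot emission at 667 nm and signal to noise over triplicate slides.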 Conditions: PTK2 binding, 635 nm fluorescence, higher = more signal.
For test [4], the system named is Fibrinogen (Alexa647-labelled). As to the kind of experiment: fibrinogen binders on compound microarrays, profiling panel, artefact control for SMM control-protein annotation, biochemical, small-molecule microarray, 635/667 nm fluorescence (AID 1131).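 Also: z-score merges 667 nm fluorescence with per-spot signal-to-noise over triplicate slides.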 As to conditions: fibrinogen-A647 binding fluorescence, higher = more signal.
For test [5], the target named is Follistatin (Homo sapiens) (UniProt P19883). Kind of test: follistatin binders on small-molecule microarrays, primary screen, biochemical, small-molecule microarray, 635/667 nm fluorescence (AID 1132). Conditions: FST binding, 635 nm fluorescence, higher = more signal.
Test [6] concerns the target Fibroblast growth factor 2 (Homo sapiens) (UniProt P09038). As to the kind of experiment: FGF2 binders on small-molecule microarrays, primary screen, biochemical, small-molecule microarray, 635/667 nm fluorescence (AID 1133). As to conditions: small-molecule microarray binding, FGF2, fluorescence 635/667; higher = more signal.
Test [7] is described as follows: mitochondrial membrane potential change in A549 cells, profiling panel, cell-based, JC-1 fluorescence, basal, 24 h, 100 nL (AID 1138).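 Also: A549 lung adenocarcinoma cells under basal conditions with no added stimulus; test concentration not given here.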 Conditions: higher = more signal.
For another test, the system named is Lefty1. As to the kind of experiment: Lefty1 binders on small-molecule microarrays, primary screen, biochemical, small-molecule microarray, 635/667 nm fluorescence (AID 1139). As to conditions: small-molecule microarray binding, fluorescence 635/667; higher = more signal.
The subject of test [8] is wheat germ agglutinin (Triticum aestivum), Alexa647-labelled. Kind of test: wheat germ agglutinin binders on compound microarrays, profiling panel, artefact control for SMM control-protein annotation, biochemical, small-molecule microarray, 635/667 nm fluorescence (AID 1140).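 Also: score merges 667 nm feature emission with signal to noise over triplicate slides.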 Conditions: WGA-A647 binding, 635 nm fluorescence, higher = more signal.
Test [9] concerns the target Luciferin 4-monooxygenase (Photinus pyralis) (UniProt P08659). Kind of test: firefly luciferase enzyme inhibitors, primary screen, biochemical, luminescence, purified enzyme, 2006 set (AID 1141).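 Also: cell-free assay with purified firefly luciferase at 100 ng per well in PBS; test concentration not given here.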 Conditions: SteadyGlo luminescence, 30 min, higher = more signal, called active from +8 up or from −8 down.
Test [10] concerns Wnt5a (protein binding on small-molecule microarray). As to the kind of experiment: Wnt5a binders on small-molecule microarray, primary screen, biophysical, 635/667 nm fluorescence (AID 1142).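 Also: fluorescence read at 667 nm with signal to noise per printed feature.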 Conditions: 635 nm fluorescence, higher = more signal.
A short description of test [11]: cell viability in Huh7 cells, primary screen, cytotoxicity control for HCV replication inhibitor project, CellTiter-Glo luminescence, basal, 48 h (AID 1143).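 Also: Huh7 hepatoma cells carrying a hepatitis C replication reporter with no stimulus; test concentration not given here.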 As to conditions: Huh7 HCV replicon, higher = more signal, called active from +8 up or from −8 down. On the technique in general: ATP-based viability assays read luminescence as a measure of living cells.
Test [12] in a line: P. aeruginosa biofilm formation inhibitors, primary screen, PAO1 strain, BacTiter-Glo luminescence, LB-PBS (AID 1144). As to conditions: 12 h, higher = more signal.
The nature of test [13]: CREB reporter modulators without forskolin, primary screen, cell-based, PC12, CRE-LacZ reporter, unstimulated (AID 1145). As to conditions: no forskolin, luminescence, 4.5 h, higher = more signal, called active from +8 up or from −8 down.
A short description of test [14]: CREB reporter modulators under forskolin, primary screen, cell-based, PC12, CRE-LacZ reporter, forskolin-stimulated (AID 1146).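 Also: PC12 cells with 6xCRE LacZ reporter stimulated by forskolin 10 µM; beta-galactosidase reporter signal reflecting CREB driven transcription.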 As to conditions: luminescence, 4.5 h, higher = more signal, called active from +8 up or from −8 down.
Test [15] addresses Streptavidin (Streptomyces avidinii) (UniProt P22629). Kind of test: streptavidin binders on small-molecule microarray, primary screen, artefact control for SMM compound annotation, biophysical, 635/667 nm fluorescence (AID 1147).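 Also: signal reflects streptavidin binding to arrayed compounds as a control protein.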 As to conditions: streptavidin binding, higher = more signal.
The nature of test [16]: small-molecule binders of probe aInhba, primary screen, biochemical, small-molecule microarray, 635/667 nm fluorescence (AID 1148).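 Also: score merges 667nm spot fluorescence with signal-to-noise for antibody binding to printed compounds.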 Conditions: higher = more signal.
In test [17] the target is Torsin-1A (Homo sapiens) (UniProt O14656). Kind of test: torsin A binders from cell lysate, primary screen, small-molecule microarray, wild-type, 635/667 nm (AID 1149). Conditions: COS7 hTOR1A-WT lysate, 635 nm fluorescence, higher = more signal.
For test [18] the target is unchanged. Kind of test: small-molecule binders of mutant TOR1A in lysate, primary screen, cell lysate, small-molecule microarray, COS7 lysate, 635/667 nm fluorescence (AID 1150).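 Also: score pools 667 nm emission and signal to noise measuring lysate protein binding.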 As to conditions: COS7 hTOR1A mutant lysate, 635 nm fluorescence, higher = more signal.
Test [19] has as its system Sonic hedgehog protein (Shh). Kind of test: small-molecule binders of Shh protein, primary screen, biochemical, small-molecule microarray, 635/667 nm fluorescence (AID 1151).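 Also: Shh protein binding to compounds spotted on small-molecule microarray slides; score combines spot fluorescence intensity with signal-to-noise across triplicate slides.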 As to conditions: small-molecule microarray binding, 635 nm fluorescence; higher = more signal.

Chain of Streptavidin (Streptomyces avidinii) (P22629 whole entry, looked up): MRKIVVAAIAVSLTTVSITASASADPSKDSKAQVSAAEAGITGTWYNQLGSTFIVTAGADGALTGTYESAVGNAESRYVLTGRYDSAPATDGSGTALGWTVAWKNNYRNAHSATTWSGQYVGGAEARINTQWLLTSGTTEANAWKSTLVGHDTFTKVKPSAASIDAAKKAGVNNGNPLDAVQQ
Chain of Fibroblast growth factor 2 (Homo sapiens) (P09038 whole entry, looked up): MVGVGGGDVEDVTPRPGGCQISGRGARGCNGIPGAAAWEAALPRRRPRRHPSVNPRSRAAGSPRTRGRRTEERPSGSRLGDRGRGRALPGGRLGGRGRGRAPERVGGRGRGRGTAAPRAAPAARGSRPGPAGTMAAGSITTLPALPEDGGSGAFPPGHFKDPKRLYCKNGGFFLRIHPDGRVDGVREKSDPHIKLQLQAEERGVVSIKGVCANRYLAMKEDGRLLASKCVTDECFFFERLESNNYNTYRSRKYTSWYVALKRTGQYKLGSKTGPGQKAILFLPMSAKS
Chain of Focal adhesion kinase 1 (Homo sapiens) (Q05397 whole entry, looked up): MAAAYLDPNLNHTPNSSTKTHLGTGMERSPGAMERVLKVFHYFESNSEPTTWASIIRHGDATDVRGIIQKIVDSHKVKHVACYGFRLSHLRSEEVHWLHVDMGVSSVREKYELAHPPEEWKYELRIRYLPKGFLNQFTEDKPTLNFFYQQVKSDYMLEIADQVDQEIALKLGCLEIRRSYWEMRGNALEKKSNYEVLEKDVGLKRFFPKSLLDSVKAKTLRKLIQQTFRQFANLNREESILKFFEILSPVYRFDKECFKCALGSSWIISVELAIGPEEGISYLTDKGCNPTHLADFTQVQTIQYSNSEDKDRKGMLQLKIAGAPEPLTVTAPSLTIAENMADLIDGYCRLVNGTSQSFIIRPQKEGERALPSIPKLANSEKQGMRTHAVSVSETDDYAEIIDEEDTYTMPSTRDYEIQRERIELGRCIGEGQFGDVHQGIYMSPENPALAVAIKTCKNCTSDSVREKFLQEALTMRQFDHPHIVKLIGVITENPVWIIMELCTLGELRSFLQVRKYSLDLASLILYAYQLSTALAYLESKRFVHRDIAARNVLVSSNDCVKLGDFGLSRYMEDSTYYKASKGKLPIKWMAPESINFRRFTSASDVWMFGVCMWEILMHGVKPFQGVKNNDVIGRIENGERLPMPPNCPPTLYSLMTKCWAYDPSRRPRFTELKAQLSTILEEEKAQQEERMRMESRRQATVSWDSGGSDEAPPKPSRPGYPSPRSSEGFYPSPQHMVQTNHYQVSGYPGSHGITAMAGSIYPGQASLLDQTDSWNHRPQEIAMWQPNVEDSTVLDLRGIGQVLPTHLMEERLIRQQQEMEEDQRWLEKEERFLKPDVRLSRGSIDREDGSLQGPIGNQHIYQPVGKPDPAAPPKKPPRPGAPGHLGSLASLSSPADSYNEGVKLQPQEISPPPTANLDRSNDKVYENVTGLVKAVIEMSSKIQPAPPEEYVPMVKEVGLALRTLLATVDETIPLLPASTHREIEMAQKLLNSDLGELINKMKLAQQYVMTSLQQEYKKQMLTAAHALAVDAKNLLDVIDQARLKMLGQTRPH
Chain of Torsin-1A (Homo sapiens) (O14656 whole entry, looked up): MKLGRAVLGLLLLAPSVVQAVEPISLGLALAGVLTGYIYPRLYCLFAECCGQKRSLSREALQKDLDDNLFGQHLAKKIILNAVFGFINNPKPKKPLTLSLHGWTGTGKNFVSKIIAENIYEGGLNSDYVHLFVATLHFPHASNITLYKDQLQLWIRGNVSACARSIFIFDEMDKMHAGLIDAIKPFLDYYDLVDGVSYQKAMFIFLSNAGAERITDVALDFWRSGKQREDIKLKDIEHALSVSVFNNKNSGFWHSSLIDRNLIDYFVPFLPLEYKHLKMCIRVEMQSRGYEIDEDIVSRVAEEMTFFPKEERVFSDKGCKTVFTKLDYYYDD
Chain of Follistatin (Homo sapiens) (P19883 whole entry, looked up): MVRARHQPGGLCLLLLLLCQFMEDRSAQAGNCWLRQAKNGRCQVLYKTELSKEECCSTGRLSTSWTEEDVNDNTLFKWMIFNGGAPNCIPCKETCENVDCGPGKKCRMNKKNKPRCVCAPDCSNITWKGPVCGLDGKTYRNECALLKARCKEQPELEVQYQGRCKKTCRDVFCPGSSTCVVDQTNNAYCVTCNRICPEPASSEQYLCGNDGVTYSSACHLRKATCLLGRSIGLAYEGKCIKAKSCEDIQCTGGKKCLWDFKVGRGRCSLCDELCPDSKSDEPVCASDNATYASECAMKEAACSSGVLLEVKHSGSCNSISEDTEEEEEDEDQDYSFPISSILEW
Chain of Luciferin 4-monooxygenase (Photinus pyralis) (P08659 whole entry, looked up): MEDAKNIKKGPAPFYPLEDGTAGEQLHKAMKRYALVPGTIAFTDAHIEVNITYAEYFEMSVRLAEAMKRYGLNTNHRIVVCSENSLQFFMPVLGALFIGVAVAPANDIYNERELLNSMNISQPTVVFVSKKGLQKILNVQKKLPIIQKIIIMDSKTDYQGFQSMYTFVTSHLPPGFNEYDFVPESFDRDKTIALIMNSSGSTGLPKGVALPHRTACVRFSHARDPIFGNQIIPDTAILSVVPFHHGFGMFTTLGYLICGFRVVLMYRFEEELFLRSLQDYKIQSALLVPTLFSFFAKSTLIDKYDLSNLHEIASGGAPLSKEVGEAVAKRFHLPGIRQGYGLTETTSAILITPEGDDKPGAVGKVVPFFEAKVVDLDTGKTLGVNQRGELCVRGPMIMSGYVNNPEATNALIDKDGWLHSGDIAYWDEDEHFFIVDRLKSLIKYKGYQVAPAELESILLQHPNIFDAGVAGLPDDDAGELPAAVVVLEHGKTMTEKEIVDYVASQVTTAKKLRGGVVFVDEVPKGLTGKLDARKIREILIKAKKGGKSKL

Regarding `O=S(=O)(NCCCO)c1ccc(Br)cc1`, the composite z-score was 0.309 in test [1]; 0.918 in test [2]; 0.0087 in test [3]; -0.088 in [4]; 1.17 in test [5]; 0.663 in [6]. The composite z-score in the test on Lefty1 is -0.0569; in [8] it was 0.54; in test [10] it was 0.191; in test [15], 0.587; in test [16], -0.024; with Torsin-1A (Homo sapiens) [17], 0.729. The values for the composite z-score (with Torsin-1A (Homo sapiens) [18]; in [19]) were 0.783 and 0.533, respectively. Besides, the z-score was 0.802 in [7]; -0.0622 (inactive) in [9]; -1.52 (inactive) in test [11]; -0.658 (inactive) in [12]; -0.198 (inactive) in test [13]; -0.472 (inactive) in test [14].

With `O=C(CS)NCCCCCNC(=O)[C@H]1C[C@H]2C(=O)N[C@@H](Cc3ccccc3)C(=O)N2[C@H]1c1cccc(OCCO)c1`, the composite z-score in [1] worked out at 2.51; in [2], 1.16; in test [3], 0.181; in test [4], 0.748; in test [5], 1.37; in [6], 1.77. For the same compound, the composite z-score in the test with Lefty1 is 1.45; in test [8], 0.788; in test [10], 0.306; in test [15], -0.304; in [16], 0.0439; in the test with Torsin-1A (Homo sapiens) [17] it was 0.88. The composite z-score in the test with Torsin-1A (Homo sapiens) [18] stood at 0.822; in test [19] it was 1.83. In addition, the z-score in test [7] is 1.17; in test [9], -2.3 (inactive); in [11], -0.178 (inactive); in test [12], -0.388 (inactive); in test [13], 0.696 (inactive); in [14], -0.0595 (inactive).

Regarding `[N-]=[N+]=NCc1ccccc1[C@H]1OC(c2ccc(OCCCO)cc2)=N[C@@]1(Cc1ccccc1)C(=O)NCC(O)CO` (stereo not given in full), the composite z-score in test [1] was 1.86; in test [2], 1.25; in test [3], 1.08; in test [4], 0.726; in test [5], 0.474; in test [6], -0.0723. For the same compound, the composite z-score in the test with Lefty1 is -0.994; in test [8], 0.486; in test [10] it was 0.11; in test [15] it was 0.496; in [16], 0.296; with Torsin-1A (Homo sapiens) [17], 0.379. Besides, the composite z-score with Torsin-1A (Homo sapiens) [18] was 0.894; in [19], -0.76. The z-score in test [7] was 1.2; in test [9], 0.142 (inactive); in test [11], -2.11 (inactive); in [12] it was -0.737 (inactive); in test [13], 0.96 (inactive); in test [14], 0.452 (inactive).

Turning to `CN(C)CCCC[C@@H]1NC(=O)[C@@H]2C[C@H](C(=O)NCCCCCN)[C@H](c3ccc(O)cc3)N2C1=O`, the composite z-score in [1] was 0.637; in test [2] it was 0.732; in test [3], 0.91; in test [4], 0.502; in test [5], -0.126; in test [6], -0.585. The composite z-score was -0.318 in the test on Lefty1; 1.09 in [8]; -0.286 in test [10]; 1.26 in test [15]; -0.0639 in test [16]; 0.424 in the test with Torsin-1A (Homo sapiens) [17]. The composite z-score with Torsin-1A (Homo sapiens) [18] was 0.901; in [19] it was -0.631. Besides, the z-score in [7] was 0.393; in [9], -0.806 (inactive); in test [11] it was 0.202 (inactive); in test [12] it was -0.504 (inactive); in test [13], 0.549 (inactive); in [14], 0.304 (inactive).

The record behind these values is PubChem BioAssay.
